Mtb UGM inh = M. tuberculosis UGM enzyme inhibitors, primary screen, biochemical, fluorescence polarization, single point. purified UGM, fluorescence polarization probe displacement. inhibition, % at 10 µM. actives 0.06% (n = 320,000). AID 504406, 2011; in the data active = inhibition above about 10%, passing the limit was not always enough; inconclusive = no clear call, values can overlap the other calls
Rv3671c protease = Rv3671c serine protease inhibitors, primary screen, biochemical, fluorescence polarization, M. tuberculosis H37Rv. P9WHR9. inhibition, % at 5.96 µM. actives 0.048% (n = 320,000); in the data active = inhibition above about 38%;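 also: extracellular domain of Rv3671c used as enzyme; 0% = enzyme with DMSO and 100% = no enzyme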
Target sequence (P9WHR9 whole entry, looked up, the tested form may be a part): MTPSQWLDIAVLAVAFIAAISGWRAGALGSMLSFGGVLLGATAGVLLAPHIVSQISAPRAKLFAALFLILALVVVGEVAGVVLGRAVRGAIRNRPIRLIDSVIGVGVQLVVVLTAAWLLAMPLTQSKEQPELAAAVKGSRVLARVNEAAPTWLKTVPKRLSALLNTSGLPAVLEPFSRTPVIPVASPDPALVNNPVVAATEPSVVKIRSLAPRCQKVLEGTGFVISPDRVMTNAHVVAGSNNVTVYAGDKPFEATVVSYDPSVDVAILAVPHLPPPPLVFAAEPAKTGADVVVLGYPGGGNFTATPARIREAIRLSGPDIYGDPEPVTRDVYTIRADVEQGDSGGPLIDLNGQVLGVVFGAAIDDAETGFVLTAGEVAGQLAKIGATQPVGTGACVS
Mtb bLac sens = beta-lactam sensitization of Mtb H37Rv, H37Rv; M. tuberculosis H37Rv growth with meropenem, percent inhibition; inhibition, % at 25 µM; actives 0.27% (n = 330,000); AID 434955, 2010; call rule not given here;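 also: growth measured after seven days incubation then overnight dye step; 0% = bacteria only wells and 100% = bacteria with antibiotic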
GDH-TPI inh = GDH-TPI coupling enzyme inhibitors, primary screen, artefact control for M. tuberculosis FBA inhibitor project, biochemical, absorbance, full deck; actives 1.2% (n = 360,000); inhibition, % at 4.8 µM; GDH-TPI coupled enzyme counterscreen, NADH absorbance; AID 588335, 2011; in the data active = inhibition above about 30%;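 also: 0% = DMSO wells and 100% = wells lacking the enzyme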
Mtb FBA inh = Mtb FBA enzyme inhibitors, primary screen, biochemical, fluorescence, strain H37Rv; purified M. tuberculosis FBA, fluorescence read-out; AID 588726, 2011; inhibition, % at 1 µM; actives 2.3% (n = 360,000); Fructose-bisphosphate aldolase (Mycobacterium tuberculosis (strain ATCC 25618 / H37Rv)), …; in the data active = inhibition above about 27%;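 also: 0% = vehicle and 100% = reference inhibitor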
RecA splice inh = Mtb RecA intein splicing inhibitors, primary screen, biochemical, fluorescence, HTS | actives 0.75% (n = 290,000) | cell-free RecA intein splicing | Protein RecA (Mycobacterium tuberculosis (strain ATCC 25618 / H37Rv)), P9WHJ3 | inhibition, % (test concentration not listed) | AID 2221, 2009; in the data active = inhibition above about 30%; inconclusive = no clear call, values can overlap the other calls;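 also: 0% = vehicle wells and 100% = reference inhibitor control wells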
* = called active by the depositor; i = inactive; ? = inconclusive; / = no result given; + = active, no number. Rows were chosen to be rich in hits. Some 4% of all compounds tested hit in one or more screens of this group.

SMILES	Mtb UGM inh	Rv3671c protease	Mtb bLac sens	GDH-TPI inh	Mtb FBA inh	RecA splice inh
Cc1ccn2cc(-c3ccc(NC(=O)c4ccco4)cc3)nc2c1	-3.2	1.8	4.8	33.1*	0.0	1.6
CCCCCCN1CCN(C2CN(Cc3ccc([N+](=O)[O-])cc3)S(=O)(=O)C2)CC1 (stereo unspecified)	/	/	/	2.8	-1.7	/
Cc1cc(=O)oc2c3c(cc(OCC(=O)NCC4CCC(C(=O)O)CC4)c12)OC(C)(C)CC3 (stereo unspecified)	-1.0	-0.2	-5.1	16.7	+	5.1
C[C@H]1CN([C@@H](C)CO)C(=O)c2cc(Br)cnc2O[C@@H]1CN(C)C(=O)C1CCC1	/	/	/	7.2	1.3	/
CC(C)[C@H](NC(=O)c1nn(Cc2ccccc2)c(=O)c2ccccc12)C(=O)O	-1.3	-3.5	-9.4	6.0	0.8	-1.5
c1ccc(Nc2nc3ccccc3n3cnnc23)cc1	2.1	-6.9	-8.4	30.1	3.3	3.6
CC(Oc1ccc2cc(-c3ccccc3)c(=O)oc2c1)C(=O)NCC1CCC(C(=O)O)CC1 (stereo unspecified)	5.6	-5.4	5.2	36.3*	+	-5.7
O=C(c1cn(-c2ccccc2)nc1-c1cccs1)N1CCOCC1	-6.1	0.4	1.1	2.6	-2.0	-0.7
COc1ccc2cc3cc(C(=O)N(C)C4CCCCC4)oc3nc2c1	-6.8	-6.9	61.4	38.9*	24.1	-0.4
O=C(Nc1nc2ccc(S(=O)(=O)N3CCCCC3)cc2s1)c1cccnc1	-2.5	-16.6	-5.6	40.1*	3.5	-3.9
Cc1c(N=Cc2c(O)n(Cc3ccccc3)c(=O)[nH]c2=O)c(=O)n(-c2ccccc2)n1C	-1.1	0.9	0.3	16.8	-2.8	/
CC(C)c1ccc(NC(=O)CCNS(=O)(=O)c2cc(Br)cnc2N)cc1	-0.1	-2.9	-2.3	12.8	2.5	-3.6
CCCn1c2c(c(O)c(C(=O)Nc3ncccc3O)c1=O)CCCC2	-2.6	-1.5	22.0	34.2*	-0.2	-2.2
N#C/C(C(=O)NCc1ccco1)=C1/SC=C(c2ccccc2)N1c1ccccc1	3.1	-6.2	/	8.7	-2.0	-1.5
O=c1[nH]c(=S)n(Cc2ccc(F)cc2)c(O)c1C=NCCCn1ccnc1	1.2	7.7	-3.4	31.0*	-1.6	-0.4
O=C(COC(=O)c1ccc(S(=O)(=O)C(F)F)cc1)Nc1ccccc1C(=O)NC1CC1	0.0	10.7	-4.2	1.1	-0.3	/
COc1cc(OC)c2cc(C(=O)N/N=C/c3cccc(OC)c3O)[nH]c2c1	-2.4	34.9	-0.2	43.0*	6.2	2.9
Cc1cc(C)nc(NN2C(=O)/C(=C/c3ccccc3)SC2=S)n1	-0.8	-8.0	43.6	33.5*	1.3	/
COc1ccc(S(=O)(=O)Nc2ccc3c(c2)C(=O)N([C@H](C)CO)C[C@H](C)[C@@H](CN(C)S(=O)(=O)c2ccc(F)cc2)O3)cc1	-0.2	4.0	9.7	1.4	2.2	/
Cc1c(Cc2ccccc2)c(=O)n2c([nH]c3ccccc32)c1C#N	-3.0	6.2	98.9	2.9	133.4*	-0.2
COc1ccc(NS(=O)(=O)c2cc(C(=O)N3CCN(C/C=C/c4ccccc4)CC3)ccc2C)cc1	-0.7	-4.2	-2.5	-5.8	-2.0	2.4
COc1ccc(/C(C)=N/NC(=O)c2cc(C)[nH]n2)c(OC)c1	4.0	-3.8	-8.8	2.3	-1.2	2.2
CCOC(=O)C1=C(COC(=O)c2ccc(Cl)cc2[N+](=O)[O-])NC(=O)NC1C (stereo unspecified)	1.3	0.4	-0.2	8.5	6.0	-0.4
COc1cc([N+](=O)[O-])cc(/C=N/NC(=O)c2ccc(C)nc2)c1O	-0.2	13.8	-4.5	37.1*	-12.1	5.9
COc1ccc(N=CC2=C(Nc3ccc(OC)cc3)c3c(C)nn(-c4ccccn4)c3CC2)cc1	14.4*	-2.3	100.1	/	/	/
SMILES	Mtb UGM inh	Rv3671c protease	Mtb bLac sens	GDH-TPI inh	Mtb FBA inh	RecA splice inh
O=C(O)c1cc(-c2ccccc2)nc2ccccc12	-1.9	5.5	1.8	19.8	8.5	3.8
Nc1nc2ccc(-c3nc4ccccc4o3)cc2s1	0.1	-3.1	27.0	40.6*	+	4.8
CCOC(=O)Cc1cc(-c2ccc(O)cc2)nc2ccc3ccccc3c12	-0.8	0.6	1.8	15.2	6.4	2.6
CCNC(=S)NNC(=O)c1cccn(Cc2ccc(Cl)cc2Cl)c1=O	0.8	-0.8	0.1	32.0*	10.6	-2.1
CN(C)c1ccc(C(=O)c2ccccc2C(=O)O)c(O)c1	-3.3	7.5	10.0	40.7*	1.8	1.4
COc1cc(/C=N/Nc2nn3cnnc3c3ccccc23)ccc1O	-0.2	6.7	-5.5	31.8*	-0.7	-3.3
CC(Sc1nc(-c2ccccc2)c(-c2ccccc2)[nH]1)C(=O)NCC1CCCO1 (stereo unspecified)	/	/	/	3.1	9.6	/
COc1cc2c(cc1OC)C(C)N(C(=O)C1COc3ccccc3O1)CC2 (stereo unspecified)	-1.0	-4.7	7.5	-11.5	-4.3	1.4
COCCNC(=O)c1ccc(N2CC3CC(C2)c2cccc(=O)n2C3)c(NC(=O)c2ccc(Br)o2)c1 (stereo unspecified)	0.9	-13.2	-8.6	5.1	0.4	4.9
O=C(CC(SCCO)c1ccc([N+](=O)[O-])cc1)c1ccco1 (stereo unspecified)	-3.2	-2.1	100.3	31.0*	0.6	-3.1
CCN(CC)C(=O)c1ccc2c(=O)n(Cc3cccc(Br)c3)c(=S)[nH]c2c1	-0.5	-2.2	-3.0	/	/	-1.3
CCOC(=O)C1CCN(C(=O)c2cc3cc4ccc(C)cc4nc3o2)CC1	-0.1	-5.4	6.3	31.6*	6.8	0.3
Cc1cc(C(=O)N/N=C/c2c(C)[nH]n(-c3ccccc3)c2=O)n[nH]1	-0.4	-13.2	2.4	15.3	2.9	54.7*
COc1cc(/C=C2\S/C(=N/S(=O)(=O)c3ccccc3)NC2=O)c([N+](=O)[O-])cc1OC	-0.3	3.2	1.6	43.4*	-1.6	-6.3
NC(=O)C[n+]1cccc2ccccc21	11.3*	4.0	0.6	14.2	17.8	-5.0
CC(Sc1ccc(S(=O)(=O)N2CCOCC2)cn1)c1ccccc1Cl (stereo unspecified)	-4.0	-2.4	-5.4	4.3	1.4	/
CCc1cc(=O)oc2c(CNCc3ccc(OC)cc3OC)c(O)c(Cl)cc12	-0.6	5.8	1.2	16.0	+	-21.8
CC(C)CN(C(=O)C1=NN(c2ccccc2)C(=O)CC1)c1c(N)n(Cc2ccccc2)c(=O)[nH]c1=O	3.3	3.1	-7.8	-3.5	-0.9	/
Cc1ccc(NC(=O)C(OC(=O)c2cnc(C)cn2)c2ccccc2)c([N+](=O)[O-])c1 (stereo unspecified)	0.5	-6.2	-6.1	10.3	24.9	2.6
Cc1ccc(Cn2c(=N)c(C(=O)NCc3ccco3)cc3c(=O)n4ccccc4nc32)cc1	-1.5	1.4	-0.3	12.2	51.6*	-81.1
CCCCc1ccc(/C=C2\C(=O)c3ccccc3C(O)=C2C(=O)OCC)cc1	0.7	-82.0	6.3	/	/	35.1*
CCn1c(N)c(C(=O)N2CCOCC2)sc1=S	0.7	-5.3	2.6	30.7*	4.1	-2.0
CCCCNC(=O)c1cc2c(-c3ccc(Cl)cc3)nn(C)c2s1	1.0	-12.5	1.3	2.4	16.1	/

Screening data deposited in PubChem BioAssay by several laboratories.
